# POLK inh = qHTS for Inhibitors of Polymerase Kappa; Potency, µM (top dose mostly 107 µM), inactives show at the top dose activity, negative = inhibition, hits mostly inhibitors; DNA polymerase kappa (Homo sapiens), Q9UBT6; purified Pol kappa, fluorescent DNA synthesis assay, 10 min; 0.53% of 400,000 active; further: on the % scale 0 is the no-effect control and ±100 the full control effect
# Target sequence (Q9UBT6 whole entry, looked up): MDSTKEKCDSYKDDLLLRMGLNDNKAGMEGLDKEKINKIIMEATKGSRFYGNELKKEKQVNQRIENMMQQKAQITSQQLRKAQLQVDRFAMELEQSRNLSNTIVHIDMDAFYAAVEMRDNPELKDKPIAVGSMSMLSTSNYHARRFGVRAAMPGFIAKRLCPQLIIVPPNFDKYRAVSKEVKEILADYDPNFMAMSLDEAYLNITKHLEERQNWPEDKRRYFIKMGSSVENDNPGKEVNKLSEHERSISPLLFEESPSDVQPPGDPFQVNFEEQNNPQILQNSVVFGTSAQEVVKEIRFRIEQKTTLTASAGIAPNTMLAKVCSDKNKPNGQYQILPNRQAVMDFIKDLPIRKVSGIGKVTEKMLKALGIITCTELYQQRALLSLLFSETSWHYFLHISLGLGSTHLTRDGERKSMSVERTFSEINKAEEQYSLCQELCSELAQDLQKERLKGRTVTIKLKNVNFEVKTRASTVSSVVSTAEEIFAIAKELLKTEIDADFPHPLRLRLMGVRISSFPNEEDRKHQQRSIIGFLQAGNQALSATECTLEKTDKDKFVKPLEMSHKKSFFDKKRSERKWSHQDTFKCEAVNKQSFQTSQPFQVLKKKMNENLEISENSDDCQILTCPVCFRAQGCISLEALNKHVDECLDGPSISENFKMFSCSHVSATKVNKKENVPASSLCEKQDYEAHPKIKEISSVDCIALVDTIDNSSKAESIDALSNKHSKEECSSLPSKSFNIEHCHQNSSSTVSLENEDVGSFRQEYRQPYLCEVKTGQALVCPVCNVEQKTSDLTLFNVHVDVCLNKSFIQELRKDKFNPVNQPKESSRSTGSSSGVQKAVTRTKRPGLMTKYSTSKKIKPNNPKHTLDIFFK
#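 Enzyme at 10 nM met test compounds for 15 min at room temperature. Substrate addition (50 nM final) began the reaction, which was monitored by fluorescence at 0 and 10 min.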
# WRN helicase inh-1 = qHTS for Inhibitors of WRN Helicase; Bifunctional 3'-5' exonuclease/ATP-dependent helicase WRN (Homo sapiens), Q14191; WRN helicase unwinding, fluorescent forked duplex, kinetic; Potency, µM (series often up to 114 µM), without a hit: top-dose activity change, negative = inhibition, hits mostly inhibitors; 0.46% of 360,000 active; AID 651768, 2012; further: on the % scale 0 is the no-effect control and ±100 the full control effect; nearly all actives have a fitted effect of over 55% in size
#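 Fluorescence dequenching readout, ex 525 nm/em 598 nm, kinetic mode: forked duplex DNA (100 nM final) with adjacent fluorophore and quencher unwound by WRN (20 nM final) with 2 mM ATP. Compound preincubation 15 min, room temperature.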
# POLB inh = qHTS Assay for Inhibitors of DNA Polymerase Beta. P06746. Pol beta primer extension/strand displacement, fluorescence kinetic. Potency, µM (top dose mostly 114 µM), for the others: at the top dose activity change, negative = inhibition, most hits filed as inhibitors. 1.3% of 340,000 active; further: on the % scale 0 is the no-effect control and ±100 the full control effect
#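 Enzyme-only controls used 10 nM Pol beta; buffer lacking enzyme served as negative control. Compound preincubated 15 min, then 50 nM substrate added; 0 and 10 min reads at room temperature.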
# POLH inh = qHTS for Inhibitors of Polymerase Eta | DNA polymerase eta (Homo sapiens), Q9Y253 | recombinant Pol eta, fluorescent DNA replication assay | Potency, µM (highest dose often 114 µM), without a hit: at the top dose activity change, negative = inhibition, actives largely listed as inhibitors | 1.2% of 390,000 active | AID 588591, 2011; further: on the % scale 0 is the no-effect control and ±100 the full control effect
#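 Pol eta (10 nM) was preincubated with compounds for 15 min at room temperature, after which fluorescent replication substrate (50 nM final) was added to start the reaction. Fluorescence was read kinetically at 0 and 10 min.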
# FEN1 inh-1 = qHTS Assay for the Inhibitors of Human Flap endonuclease 1 (FEN1); P39748; Recombinant FEN1 flap cleavage, fluorescence, 15 min; Potency, µM (series often up to 114 µM), without a hit: at the top dose activity change, negative = inhibition, most hits filed as inhibitors; 0.35% of 390,000 active; AID 588795, 2011; further: on the % scale 0 is the no-effect control and ±100 the full control effect; nearly all actives have a fitted effect of over 65% in size
#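 Nuclease activity of 10 nM FEN1 was measured after 15 min of room-temperature exposure to titrated compounds, by adding 50 nM flap substrate and reading plates at 0 and 15 min.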
# POLI inh = qHTS for Inhibitors of Polymerase Iota | AID 588590, 2011 | Pol iota fluorescent replication assay, 10 min | 1% of 390,000 active | DNA polymerase iota (Homo sapiens), Q9UNA4 | Potency, µM (series often up to 115 µM), for the others: at the top dose activity, negative = inhibition, most hits filed as inhibitors
#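 Pol iota at 10 nM preincubated 15 min with compounds at room temperature; reaction started with fluorescent substrate, 50 nM final. Fluorescence read kinetically at 0 and 10 min; buffer-only wells as negative control.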
# FEN1 inh-2 = qHTS Assay for the Inhibitors of FEN1: Confirmatory Assay for Cherry-picked Compounds. 79% of 880 active. AID 720498, 2013. shares compounds with FEN1 inh-1. Potency, µM, hits mostly inhibitors. FEN1 flap cleavage, TAMRA/BHQ2 fluorogenic DNA substrate; further: nearly all actives have a fitted effect of over 60% in size
# WRN helicase inh-2 = qHTS for Inhibitors of WRN Helicase: Confirmatory Assay for Cherry-picked Compounds | shares compounds with WRN helicase inh-1 | WRN helicase DNA unwinding, fluorescence kinetic | Potency, µM (doses to about 57.1 µM), for inactives: top-dose activity, negative = inhibition, usual class: inhibitors | 63% of 610 active | AID 720497, 2013; further: nearly all actives have a fitted effect of over 65% in size
# TO displacement = qHTS for Inhibitors of WRN Helicase: Thiazole Orange DNA Binding Counterscreen; 10% of 610 active; thiazole orange DNA binding displacement, fluorescence; shares compounds with WRN helicase inh-1; AID 720499, 2013; Potency, µM (top dose mostly 57.1 µM), for inactives: at the top dose activity change, negative = inhibition, hits mostly inhibitors;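 further: drop in dye fluorescence marks compound binding to DNA; on the % scale 0 is the no-effect control and ±100 the full control effect; nearly all actives have a fitted effect of over 60% in size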
# BLM helicase inh = qHTS for Inhibitors of WRN Helicase: BLM Helicase Counterscreen for WRN Inhibitors | 60% of 610 active | Potency, µM (top dose mostly 57.1 µM), for inactives: top-dose activity change, negative = inhibition, usual class: inhibitors | Recombinant BLM helicase DNA unwinding, red fluorescence | shares compounds with WRN helicase inh-1; further: nearly all actives have a fitted effect of over 60% in size
# Starred values were filed as active, the others as inactive; i = inactive; ? = inconclusive; / = no result shown; [ ] = another dose, or the depositor's remark. Most compounds without a hit are left out; they make up all but 2.4% or so of the library. The call rests on the fitted dose curve; in most records, active means well fitted curve in the direction sought with a large enough effect; inconclusive means small, poorly fitted or top-dose-only effect, or another doubt; inactive means no such curve, though single readings can be large; an effect the other way counts as inactive or inconclusive. Potency means the concentration at half of the fitted maximal effect.
SMILES,POLK inh,WRN helicase inh-1,POLB inh,POLH inh,FEN1 inh-1,POLI inh,WRN helicase inh-2,TO displacement,BLM helicase inh,others
Nc1nc[nH]c(=O)c1N,7%,/,/,/,6%,-2%,/,/,/,
CC(C)Oc1ccc(CNC(=O)CCCn2c(=O)c3cccn3c3cccnc32)cc1,-4%,/,12%,-15%,-4%,13%,/,/,/,
COc1ccc(C2C=C(c3ccccc3)Nc3nc(NS(=O)(=O)c4ccc(C)cc4)nn32)cc1 (stereo not drawn),-13%,/,-2%,-29%,3%,27%,/,/,/,
CCc1[nH]c(=O)[nH]c1C(C)S(=O)(=O)c1ccc(C)cc1 (stereo not drawn),-5%,?,1%,-8%,-13%,52%,2%,1%,?,
O=C(O)C1(C(=O)O)CCC1,-18%,0%,/,-2%,-5%,-3%,/,/,/,
COc1ccc(CN2CC(=O)N(c3ccc(C)c(C)c3)C2=S)cc1OC,?,?,3%,-98%,?,-92%,-8%,-4%,-4%,
CCN(CC)C(=O)CSC1=N/C(=C/c2ccco2)C(=O)N1c1ccc(OC)c(Cl)c1,-12%,-24%,?,?,7%,-16%,/,/,/,
COc1ccc(C(=O)Oc2ccc(C(c3c(C)[nH][nH]c3=O)c3c(C)[nH][nH]c3=O)cc2OC)cc1,-14%,/,0%,-1%,-13%,?,/,/,/,
CCN1CCC(O)(/C=C/c2ccc(C(C)C)cc2)C(C(=O)/C=C/c2ccc(C(C)C)cc2)C1 (stereo not drawn),-15%,16µM*,/,-20%,-25%,1%,-28%,-30%,?,
CCN(CC)c1ccc(/C=C/c2cc(Cl)nc3ccccc23)cc1,-14%,/,/,/,-22%,7%,/,/,/,
CCOC(=O)C1Nc2ccc(C)cc2C2C=CCC12 (stereo not drawn),-22%,-7%,/,-11%,-11%,?,/,/,/,
CCN(CC)Cc1cc(Nc2c3ccccc3nc3c4ccccc4n(C)c23)cc(CN(CC)CC)c1O,?,?,/,?,28µM*,?,17µM*,38µM*,-19%,FEN1 inh-2=19*
CCCN(CCC)CCCNC(=O)c1cc2c(-c3ccc(OC)c(OC)c3)nn(C)c2s1,?,-6%[11.6 µM],40µM*,?,28µM*,?,19µM*,-30%,?,FEN1 inh-2=27*
CCOC(=O)C1=C(C)N=c2sc(=Cc3cc(Cl)c(OCC(=O)O)c(Cl)c3)c(=O)n2C1c1cccc(OC)c1 (stereo not drawn),/,79µM*,/,/,/,/,30µM*,21%,?,
Cc1cc(Cl)c(OCCOCCN2CCCCC2)c(Br)c1,-6%,?,5%,2%,-1%,144%,-2%,-2%,-15%,
O=C(Nc1ccc(NC(=O)c2cccs2)cc1)c1ccc(Br)o1,-34%,?,?,?,-4%,?,?,-9%,9.6µM*,
O=c1cnc2cnc(Nc3ccccc3)nc2n1C[C@H]1CCCO1,-1%[60.1 µM],/,/,/,/,/,/,/,/,
CN1/C(=C\C(=O)c2ccco2)C(C)(C)c2ccccc21,-11%,?,1%,-8%,-3%,?,-14%,-15%,-1%,
CC1(C)CC(=O)C(C(C2=C(O)CC(C)(C)CC2=O)c2cccs2)C(=O)C1 (stereo not drawn),-4%,?,10%,1%,0%,?,-8%,-7%,-6%,
O=S(=O)(Nc1cc(Sc2ncn[nH]2)c(O)c2ccccc12)c1ccccc1,-19%,35µM*,?,22µM*,20µM*,1.1µM*,?,-16%,?,
COc1cc(/C=C2/C(=O)NN(c3cccc(C)c3)C2=O)ccc1OC(=O)c1ccco1,-11%,45µM*,-24%,28µM*,-7%,?,?,-14%,?,
COC(=O)N1CCC2(CC1)CCN(c1ccncc1)CC2,8%[60.1 µM],/,/,/,/,/,/,/,/,
Cc1cc(C)nc(NC(=S)NC(=O)c2ccccc2F)n1,-15%,2%,/,-12%,3%,70%,/,/,/,
Cc1cccc(OCCn2c(CCNC(=O)C3CCCCC3)nc3ccccc32)c1,-24%,/,/,/,-23%,?,/,/,/,
N#C/C(=C/c1ccc(OCc2ccc(C(=O)O)cc2)cc1)C(=O)Nc1ccccc1,4%,-17%,2%,?,?,10%,/,/,/,
SMILES,POLK inh,WRN helicase inh-1,POLB inh,POLH inh,FEN1 inh-1,POLI inh,WRN helicase inh-2,TO displacement,BLM helicase inh,others
Cc1ccc(CN(C)C(=O)CCc2nc3sc4c(c3c(=O)[nH]2)CCCC4)o1,-40%,?,25µM*,22µM*,7%,18µM*,?,-19%,?,
Oc1ccc2ccccc2c1N=Nc1ccc(F)cc1,-14%,-14%,-10%,-15%,-1%,-28%,/,/,/,
COc1ccc(-c2oc3ncnc(NCCCN(C)C)c3c2-c2ccc(OC)cc2)cc1,-5%[60.1 µM],-12%[11.6 µM],?,-13%,?,0%,/,/,/,FEN1 inh-2=?
CCOc1ccc(CCNC(=O)c2cnc3sc(N4CCCC4)nn3c2=O)cc1,-16%,/,-11%,-13%,21%,11%,/,/,/,
COc1ccc(-c2csc(NC(=S)NC(=O)c3cccs3)n2)cc1OC,-11%,?,?,20µM*,-35%,?,?,?,?,
CC[n+]1c(/C=C/C=C/N(C(C)=O)c2ccccc2)sc2ccccc21,-8%,50µM*,-8%,?,?,?,24µM*,i,-15%,
O=[N+]([O-])c1c(NCCCO)cc(Sc2nc3ccccc3s2)c2nonc12,?,19µM*,-26%,-17%,40µM*,?,?,-15%,?,
CC(C)(Oc1ccc(C2CCCc3ccccc32)cc1)C(=O)O (stereo not drawn),-2%[19.4 µM],/,/,/,/,/,/,/,/,
